Measurements from the supplement of paper PMC13380429.

System: Vero E6 infected with SARS-CoV-2
Assay: inhibition of SARS-CoV-2 cytopathic effect; higher = more antiviral protection, active = above 15
Conditions: 48 h

Measured: inhibition of SARS-CoV-2 cytopathic effect

COc1cc(NS(C)(=O)=O)ccc1Nc1c2ccccc2nc2ccccc12 [amsacrine]
inactive: 1 nM -2.31% | 8.33 nM 1.72% | 100 nM -0.21% | 833.33 nM -6.01% | 10000 nM -5.76%

CNCCCN1c2ccccc2CCc2ccccc21 [desipramine]
inactive: 1 nM -0.7% | 8.33 nM -0.11% | 100 nM -1.22% | 833.33 nM -1.13% | 10000 nM -2.62%

Cn1nc(C(C)(C)C)cc1C(=O)N[C@@H](Cc1cccc(Cl)c1)C(=O)NCC#N [cathepsin-inhibitor-1]
inactive: 1 nM 0.51% | 8.33 nM 1.86% | 100 nM -0.47% | 833.33 nM -5.37% | 10000 nM -1.36%

COC(=O)C1=C(C#N)NC(C)=C(C(=O)OC(C)C)C1c1cccc([N+](=O)[O-])c1 (stereo not given) [nilvadipine]
inactive: 1 nM -1.91% | 8.33 nM -2.45% | 100 nM 0.29% | 833.33 nM 5.15% | 10000 nM 3.78%

O=C(CN1C(=O)C2(CCCC2)NC[C@H]1c1cc(F)cc(F)c1)Nc1ccc2c(c1)C[C@@]1(C2)C(=O)Nc2ncccc21
inactive: 1 nM -6.85% | 8.33 nM -7.92% | 100 nM -8.42% | 833.33 nM -6.83% | 10000 nM -2.55%

CCCCCCCCCCCCC/C=C/[C@@H](O)[C@@H](N)CO[P@](=O)(O)OCC[N+](C)(C)C [sphingosylphosphorylcholine]
inactive: 1 nM -0.9% | 8.33 nM -2.99% | 100 nM 3.74% | 833.33 nM -2.02% | 10000 nM 3.54%

O=C1Nc2cc(Cl)c(Cl)cc2N2CCNC[C@H]12
inactive: 1 nM -0.02% | 8.33 nM -0.54% | 100 nM 1.72% | 833.33 nM 0.92% | 10000 nM 1.67%

O=C(NO)C1(CS(=O)(=O)c2ccc(Oc3ccc(Cl)cc3)cc2)CCOCC1
inactive: 1 nM -0.75% | 8.33 nM -2.34% | 100 nM 0.31% | 833.33 nM -0.91% | 10000 nM -11.7%

CNC(=O)c1cccc(NC(=O)N2CCC(Oc3ccccc3Cl)CC2)c1
inactive: 1 nM 0.48% | 8.33 nM -3.23% | 100 nM -1.17% | 833.33 nM -2.36% | 10000 nM -3.23%

Cc1ccc(Nc2c(F)cccc2Cl)c(CC(=O)O)c1 [lumiracoxib]
inactive: 1 nM -0.15% | 8.33 nM -0.84% | 100 nM -0.33% | 833.33 nM 0.6% | 10000 nM -0.38%

CCN[C@@H](C)Cc1cccc(C(F)(F)F)c1 [dexfenfluramine]
inactive: 1 nM 1.76% | 8.33 nM -0.09% | 100 nM 2.9% | 833.33 nM -3.54% | 10000 nM 0.8%

CCC(CC)(CC(=O)Nc1cccc(/C=C/c2nc(C3CCC3)cs2)c1)C(=O)O [cinalukast]
inactive: 1 nM -1.61% | 8.33 nM 0.18% | 100 nM 0.24% | 833.33 nM 0.4% | 10000 nM 1.8%

O=C(O)[C@H]1CN(C/C=C/P(=O)(O)O)CCN1 [midafotel]
inactive: 1 nM -2.43% | 8.33 nM -0.69% | 100 nM 0.17% | 833.33 nM 1.03% | 10000 nM 3.52%

C#C[C@]1(O)CC[C@H]2[C@@H]3CCC4=CC(=O)CC[C@@H]4[C@H]3CC[C@@]21C [Norethindrone (Norethisterone)]
inactive: 1 nM -1.49% | 8.33 nM -0.9% | 100 nM -1.69% | 833.33 nM 1.37% | 10000 nM 2.33%

COc1ccc(Br)cc1S(=O)(=O)NC(=O)/C=C/c1ccccc1Cc1ccc2ccccc2c1
inactive: 1 nM 1.22% | 8.33 nM 1.19% | 100 nM 1.93% | 833.33 nM 3.35% | 10000 nM -0.51%

CC(C(=O)O)c1cccc(Oc2ccccc2)c1 (stereo not given) [fenoprofen]
inactive: 1 nM -0.67% | 8.33 nM -2.89% | 100 nM 0.97% | 833.33 nM -1.9% | 10000 nM -3.01%

CCCc1cc(=O)[nH]c(=S)[nH]1 [propylthiouracil]
inactive: 1 nM 3.65% | 8.33 nM -8.68% | 100 nM 2.66% | 833.33 nM 2.01% | 10000 nM -1.99%

Cc1ccc(S(=O)(=O)OCC(=O)Nc2ccc(C(=O)O)c(O)c2)cc1 [STAT3-inhibitor-VI]
inactive: 1 nM -0.14% | 8.33 nM -0.23% | 100 nM 0.11% | 833.33 nM -1.76% | 10000 nM 1.39%

Oc1ccc(-c2nc(-c3ccc(F)cc3)c(-c3ccncc3)[nH]2)cc1
inactive: 1 nM 0.33% | 8.33 nM 1.64% | 100 nM -1.29% | 833.33 nM 2.83% | 10000 nM 8.91%

Nc1nc(F)nc2c1ncn2[C@@H]1O[C@H](COP(=O)(O)O)[C@@H](O)[C@@H]1O [fludarabine-phosphate]
inactive: 1 nM 1.37% | 8.33 nM 1.76% | 100 nM -0.32% | 833.33 nM 1.79% | 10000 nM -4.26%

CO[C@]12C[C@@H](COC(=O)c3cncc(Br)c3)CN(C)[C@@H]1Cc1cn(C)c3cccc2c13 [nicergoline]
inactive: 1 nM 0.73% | 8.33 nM -1.36% | 100 nM -1.54% | 833.33 nM 0.48% | 10000 nM -0.35%

C/C(=N\NC(=O)C(NC(=O)c1ccccc1)c1n[nH]c(=O)c2ccccc12)c1cccc(Br)c1 (stereo not given)
inactive: 1 nM -0.71% | 8.33 nM 2.21% | 100 nM 0.8% | 833.33 nM 3.15% | 10000 nM 4.46%

CCCCCCCCCCC(CO)CCCCCCCC (stereo not given) [2-octyldodecan-1-ol]
inactive: 1 nM 1.79% | 8.33 nM -0.7% | 100 nM 0.48% | 833.33 nM 0.76% | 10000 nM 0.34%

CN1C(=O)CCS(=O)(=O)C1c1ccc(Cl)cc1 (stereo not given) [chlormezanone]
inactive: 1 nM -2.2% | 8.33 nM -0.15% | 100 nM 0.74% | 833.33 nM 0.68% | 10000 nM 1.19%

CC(C)c1c2cc(-c3ccnc(N[C@H]4CC[C@H](NC5CCOCC5)CC4)n3)ccc2nn1C
inactive: 1 nM -0.19% | 8.33 nM -1.61% | 100 nM -2.09% | 833.33 nM -20.8% | 10000 nM -0.88%

CNC(=O)c1ccc(C)c(-n2c(C)cc(OCc3ccc(F)cc3F)c(Br)c2=O)c1
inactive: 1 nM -1.52% | 8.33 nM -2.37% | 100 nM -3.51% | 833.33 nM -2.74% | 10000 nM -7.45%

CCc1ccc(CCOc2ccc(CC3SC(=O)NC3=O)cc2)nc1 (stereo not given) [pioglitazone]
inactive: 1 nM -1.62% | 8.33 nM 1.34% | 100 nM 1.49% | 833.33 nM -8.11% | 10000 nM 1.27%

O=C1Nc2ccc(Cl)cc2[C@@](C#CC2CC2)(C(F)(F)F)O1 [efavirenz]
inactive: 1 nM -5.64% | 8.33 nM -1.07% | 100 nM 0% | 833.33 nM -0.49% | 10000 nM -1.92%

CNC(=O)c1ccc2cc([C@@]3(O)CCn4cncc43)ccc2c1 [orteronel]
inactive: 1 nM 3.23% | 8.33 nM 3.01% | 100 nM 4.35% | 833.33 nM 3.1% | 10000 nM 2.53%

c1ccc(-c2n[nH]cc2-c2ccnc3ccccc23)nc1
inactive: 1 nM 1.81% | 8.33 nM -0.93% | 100 nM -2.43% | 833.33 nM -2.05% | 10000 nM -1.69%

O=C1c2ccccc2C(=O)C1c1ccccc1 [phenindione]
inactive: 1 nM -1.88% | 8.33 nM -1.11% | 100 nM -1.06% | 833.33 nM -1.97% | 10000 nM -3.42%

Nc1nc(=O)[nH]cc1F [flucytosine]
inactive: 1 nM -1.58% | 8.33 nM -2.1% | 100 nM 0.5% | 833.33 nM 2.44% | 10000 nM 1.48%

C=CC(=O)Nc1cccc(Nc2nc(Nc3ccc(Oc4ccnc(C(=O)NC)c4)cc3)ncc2F)c1
inactive: 1 nM -1.65% | 8.33 nM 1.5% | 100 nM 0.39% | 833.33 nM -1.84% | 10000 nM 9.86%

CC[C@H](C)C(=O)O[C@H]1C[C@H](O)C=C2C=C[C@H](C)[C@H](CC[C@@H](O)C[C@@H](O)CC(=O)O)[C@H]21
inactive: 1 nM 0.27% | 8.33 nM 3.73% | 100 nM 2.53% | 833.33 nM 6.3% | 10000 nM 1.69%

OC[C@H]1O[C@@H](Oc2cc(O)cc(/C=C/c3ccc(O)cc3)c2)[C@H](O)[C@@H](O)[C@@H]1O [polydatin]
inactive: 1 nM -1.01% | 8.33 nM -1.06% | 100 nM 1.77% | 833.33 nM 9.49% | 10000 nM 2.31%

OCCC#Cc1nc(-c2ccc(F)cc2)c(-c2ccncc2)n1CCCc1ccccc1
inactive: 1 nM 2.21% | 8.33 nM -1.75% | 100 nM -1.41% | 833.33 nM 0.51% | 10000 nM 2.27%

CCOC(=O)Nc1ccc2c(c1)N(C(=O)CN(CC)CC)c1ccccc1CC2
inactive: 1 nM -0.45% | 8.33 nM 0.56% | 100 nM 1.77% | 833.33 nM 0.29% | 10000 nM 0.79%

COc1cc(NS(=O)(=O)c2ccc(N)cc2)ncn1 [sulfamonomethoxine]
inactive: 1 nM 0.65% | 8.33 nM 1.44% | 100 nM -1.17% | 833.33 nM 1.1% | 10000 nM 1.17%

O=C(O)CSCC(=O)NC1CCSC1=O (stereo not given) [erdosteine]
inactive: 1 nM 1.03% | 8.33 nM 2.17% | 100 nM 1.67% | 833.33 nM -2.61% | 10000 nM 1.6%

COc1ccccc1N1CCN(CCCCNC(=O)c2ccc(-c3ccc(C(C)=O)cc3)cc2)CC1
inactive: 1 nM -1.49% | 8.33 nM -3.1% | 100 nM -4.98% | 833.33 nM -6.69% | 10000 nM -6.57%
